Test results taken from PubChem BioAssay (NCI).
About 83,000 compounds went through this panel and 20% of them were active in at least one assay; those are over-represented in the sample as a whole.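 Single-concentration screen, 48 h exposure, 96-well plates. Endpoint: percent growth. Below 10 = active.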 Values without a mark were called inactive. The source made the active and inactive calls.

Each compound was assayed on UACC-257 melanoma (assay: NCI-60 one-dose screen, 48 h (100 = growth as untreated, 0 = no growth, -100 = all killed)). Conditions: 10 µM unless noted.

Row | SMILES | growth
1 | O=C(COc1cccc(/C=C2\Oc3ccccc3C2=O)c1)c1ccc([N+](=O)[O-])cc1 | 97.6%
2 | CC[C@]12C=CCN3CC[C@@]4(c5ccc(OC)cc5N(C)[C@H]4[C@@](O)(C(=O)OC)[C@@H]1OC(=O)CCC(=O)N[C@H](Cc1c[nH]c4ccccc14)C(=O)OC)[C@@H]32 | -29.2% [100 µM] (active)
3 | C=C(C)[C@@H]1CC[C@]2(C(N)=O)CC[C@]3(C)[C@H](CC[C@@H]4[C@@]5(C)C/C(=C/c6cccnc6)[C@H](O)C(C)(C)[C@@H]5CC[C@]43C)[C@@H]12 | 38% [100 µM]
4 | CSc1nc2sc3cc(Cl)c(Cl)cc3n2c(=N)c1C#N | 99.8%
5 | COc1ccc(/C=C2\N=C(Nc3ccccc3)N(NC(=O)c3ccccn3)C2=O)cc1 | 108%
6 | O=C(NCCCNC(=O)OCc1ccc2cccc(O)c2n1)OCc1ccc2cccc(O)c2n1 | 53.9%
7 | COc1cc(C(=O)/C=C/c2c(-c3ccc(F)cc3)nc3sccn23)cc(OC)c1OC | 39.9%
8 | CCCCCCCCCCCCNC(=S)N/N=C/c1ccccc1O | 98.2%
9 | CCCc1cc2cc(-n3nc(C)c4c3CC(C)(C)CC4=O)cc(NC3CCSCC3)c2c(=O)[nH]1 | 84.6%
10 | COc1ccc(-c2cc(-c3ccc(OC)c(OC)c3)nc(SCCCCCC(=O)NO)n2)cc1 | 41.8%
11 | CCC(C)[C@H](NC(=O)NC(=O)NC(=O)CI)C(=O)OC (some centres undefined) | 85%
12 | CCN(CC)c1ccc(/C=C/c2ccc3cc(C)ccc3[n+]2CC)cc1 | -19% (active)
13 | N/C(=N\c1nc2ccccc2[nH]1)NC(=O)Cc1cccc2ccccc12 | 6.29% (active)
14 | CC1(C)CC[C@]2(C(N)=O)CC[C@]3(C)C(=CC[C@@H]4[C@@]5(C)C/C(=C/c6ccncc6)C(=O)C(C)(C)[C@@H]5CC[C@]43C)[C@@H]2C1 | -58.6% [100 µM] (active)
15 | Cc1ccc(C2=C/C(=C/c3ccc(Br)cc3)C(=O)N2CCc2ccc(S(N)(=O)=O)cc2)cc1 | 101%
16 | Cc1ccc(NCCN2CCCCC2)c2c(=O)c3ccccc3sc12 | -43% (active)
17 | CC1(C)CC(=O)c2c(ccc(C(=O)C[C@@H](N)CO)c2N)O1 | 16.6%
18 | CCCCC1COc2cccc3c2N1C=C/C3=C\C(=O)n1ccc2ccccc21 (centres undefined) | 85.6%
19 | CC(C)CSc1ncnc2nc[nH]c12 | 98.4%

Row | SMILES | growth
20 | CC1(C)CC[C@]2(C(=O)O)CC[C@]3(C)C(=CC[C@@H]4[C@@]5(C)C/C(=C/c6cccnc6)[C@H](O)C(C)(C)[C@@H]5CC[C@]43C)[C@@H]2C1 | -8.97% [100 µM] (active)
21 | COc1ccc(C=C2c3ccccc3-c3ccccc32)cc1 | 52.3%
22 | C#C[C@]1(O)CC[C@H]2[C@@H]3CC=C4c5nc(Nc6ccc(OC)cc6OC)sc5CC[C@]4(C)[C@H]3CC[C@@]21C | -20.3% (active)
23 | CCOC(=O)c1nn(C2CCCCO2)c2ccc(NC(=O)CSc3nc4ccccc4c(=O)[nH]3)cc12 (centres undefined) | 102%
24 | O=c1[nH]cnc2c1ccn2C1OC(CO)C(O)C1O (centres undefined) | 86.2%
25 | CCOC(=O)C(=Cc1ccccc1[N+](=O)[O-])C(=O)OCC | 42%
26 | Cc1cc(C)c(S(=O)(=O)/N=c2/n(-c3ccccc3)nc3n2CCN3C2=NCCN2)c(C)c1 | 92%
27 | COC(=O)c1cc2c(=O)[nH]cc3c2c(n1)CCC3 | 102%
28 | Cn1cc(-c2noc(C(=O)c3cn(C)c4ncccc34)n2)c2ccccc21 | 103%
29 | O=c1cc(-c2ccccc2)oc2cc(OCc3cn(Cc4ccc(F)cc4)nn3)cc(O)c12 | 86.3% [100 µM]
30 | Cc1ccc(Cn2c(O)c(N=NC(=O)c3ccc(S(N)(=O)=O)cc3)c3ccccc32)cc1 | 98%
31 | CC[C@]12C=CCN3CC[C@@]4(c5ccc(OC)cc5N(C)[C@H]4[C@@](O)(C(=O)OC)[C@@H]1OC(=O)CCC(=O)O[C@H]1CC[C@H]4[C@@H]5CCC6=CC(=O)CC[C@@H]6[C@H]5CC[C@]14C)[C@@H]32 | 14.8% [100 µM]
32 | CCC(Br)(CC)C(=O)c1ccc(OCC(=O)O)c(Cl)c1Cl | 124%
33 | Oc1c(CNCCNCc2cc(Cl)cc(Cc3ccccc3)c2O)cc(Cl)cc1Cc1ccccc1 | 16%
34 | CCc1ccc(-c2ccc(COc3ccc(CC4SC(=O)NC4=O)cc3)cc2)cc1 (centres undefined) | 86.3%
35 | Cn1cc(-c2noc(-c3cn(C)c4ncc(F)cc34)n2)c2ccccc21 | 101%
36 | Clc1ccc2nc(-c3ccc(-c4ccc(/C=N/NC5=NCCN5)cc4)s3)cn2c1 | 101%
37 | CC(C)CCSc1nc(N)nc2nc[nH]c12 | 113%

Each compound was assayed on M14 melanoma in the same assay as above. Conditions: 10 µM unless noted.

Row | SMILES | growth
38 | O=C(COc1cccc(/C=C2\Oc3ccccc3C2=O)c1)c1ccc([N+](=O)[O-])cc1 | 100%
39 | CC[C@]12C=CCN3CC[C@@]4(c5ccc(OC)cc5N(C)[C@H]4[C@@](O)(C(=O)OC)[C@@H]1OC(=O)CCC(=O)N[C@H](Cc1c[nH]c4ccccc14)C(=O)OC)[C@@H]32 | -32.8% [100 µM] (active)
40 | C=C(C)[C@@H]1CC[C@]2(C(N)=O)CC[C@]3(C)[C@H](CC[C@@H]4[C@@]5(C)C/C(=C/c6cccnc6)[C@H](O)C(C)(C)[C@@H]5CC[C@]43C)[C@@H]12 | 33.8% [100 µM]
41 | CSc1nc2sc3cc(Cl)c(Cl)cc3n2c(=N)c1C#N | 94.3%
42 | COc1ccc(/C=C2\N=C(Nc3ccccc3)N(NC(=O)c3ccccn3)C2=O)cc1 | 101%
43 | O=C(NCCCNC(=O)OCc1ccc2cccc(O)c2n1)OCc1ccc2cccc(O)c2n1 | 38.9%
44 | COc1cc(C(=O)/C=C/c2c(-c3ccc(F)cc3)nc3sccn23)cc(OC)c1OC | 35.3%
45 | CCCCCCCCCCCCNC(=S)N/N=C/c1ccccc1O | 78.1%
46 | CCCc1cc2cc(-n3nc(C)c4c3CC(C)(C)CC4=O)cc(NC3CCSCC3)c2c(=O)[nH]1 | 56.6%
47 | COc1ccc(-c2cc(-c3ccc(OC)c(OC)c3)nc(SCCCCCC(=O)NO)n2)cc1 | 47.7%
48 | CCC(C)[C@H](NC(=O)NC(=O)NC(=O)CI)C(=O)OC (some centres undefined) | 71.2%
49 | CCN(CC)c1ccc(/C=C/c2ccc3cc(C)ccc3[n+]2CC)cc1 | 2.07% (active)
50 | N/C(=N\c1nc2ccccc2[nH]1)NC(=O)Cc1cccc2ccccc12 | 107%
51 | CC1(C)CC[C@]2(C(N)=O)CC[C@]3(C)C(=CC[C@@H]4[C@@]5(C)C/C(=C/c6ccncc6)C(=O)C(C)(C)[C@@H]5CC[C@]43C)[C@@H]2C1 | -24.4% [100 µM] (active)
52 | Cc1ccc(C2=C/C(=C/c3ccc(Br)cc3)C(=O)N2CCc2ccc(S(N)(=O)=O)cc2)cc1 | 97.5%
53 | Cc1ccc(NCCN2CCCCC2)c2c(=O)c3ccccc3sc12 | -30% (active)
54 | CC1(C)CC(=O)c2c(ccc(C(=O)C[C@@H](N)CO)c2N)O1 | -37.5% (active)
55 | CCCCC1COc2cccc3c2N1C=C/C3=C\C(=O)n1ccc2ccccc21 (centres undefined) | 56%
56 | CC(C)CSc1ncnc2nc[nH]c12 | 98.4%

Row | SMILES | growth
57 | CC1(C)CC[C@]2(C(=O)O)CC[C@]3(C)C(=CC[C@@H]4[C@@]5(C)C/C(=C/c6cccnc6)[C@H](O)C(C)(C)[C@@H]5CC[C@]43C)[C@@H]2C1 | 3.32% [100 µM] (active)
58 | COc1ccc(C=C2c3ccccc3-c3ccccc32)cc1 | 30%
59 | C#C[C@]1(O)CC[C@H]2[C@@H]3CC=C4c5nc(Nc6ccc(OC)cc6OC)sc5CC[C@]4(C)[C@H]3CC[C@@]21C | -41.4% (active)
60 | CCOC(=O)c1nn(C2CCCCO2)c2ccc(NC(=O)CSc3nc4ccccc4c(=O)[nH]3)cc12 (centres undefined) | 100%
61 | O=c1[nH]cnc2c1ccn2C1OC(CO)C(O)C1O (centres undefined) | 55.9%
62 | CCOC(=O)C(=Cc1ccccc1[N+](=O)[O-])C(=O)OCC | 25.2%
63 | Cc1cc(C)c(S(=O)(=O)/N=c2/n(-c3ccccc3)nc3n2CCN3C2=NCCN2)c(C)c1 | 98.9%
64 | COC(=O)c1cc2c(=O)[nH]cc3c2c(n1)CCC3 | 104%
65 | Cn1cc(-c2noc(C(=O)c3cn(C)c4ncccc34)n2)c2ccccc21 | 98.7%
66 | O=c1cc(-c2ccccc2)oc2cc(OCc3cn(Cc4ccc(F)cc4)nn3)cc(O)c12 | 65.9% [100 µM]
67 | Cc1ccc(Cn2c(O)c(N=NC(=O)c3ccc(S(N)(=O)=O)cc3)c3ccccc32)cc1 | 112%
68 | CC[C@]12C=CCN3CC[C@@]4(c5ccc(OC)cc5N(C)[C@H]4[C@@](O)(C(=O)OC)[C@@H]1OC(=O)CCC(=O)O[C@H]1CC[C@H]4[C@@H]5CCC6=CC(=O)CC[C@@H]6[C@H]5CC[C@]14C)[C@@H]32 | 1.67% [100 µM] (active)
69 | CCC(Br)(CC)C(=O)c1ccc(OCC(=O)O)c(Cl)c1Cl | 116%
70 | Oc1c(CNCCNCc2cc(Cl)cc(Cc3ccccc3)c2O)cc(Cl)cc1Cc1ccccc1 | 2.36% (active)
71 | CCc1ccc(-c2ccc(COc3ccc(CC4SC(=O)NC4=O)cc3)cc2)cc1 (centres undefined) | 79.6%
72 | Cn1cc(-c2noc(-c3cn(C)c4ncc(F)cc34)n2)c2ccccc21 | 71.7%
73 | Clc1ccc2nc(-c3ccc(-c4ccc(/C=N/NC5=NCCN5)cc4)s3)cn2c1 | 97.7%
74 | CC(C)CCSc1nc(N)nc2nc[nH]c12 | 91.6%
